Screening data (PubChem BioAssay)
Compounds with a hit are over-represented: about 2.1% of the library has one in this group of screens.
PrPC TRFRET = reduces human prion protein on the cell surface; inhibition, % at 13.8 µM; P04156; cell surface PrPC, TR-FRET read-out; actives 0.43% (n = 370,000); in the data active means inhibition above about 24%; further: 0% = median of the test wells and 100% = reference compound wells
RN4220 kill = S. aureus RN4220 growth inhibition; actives 0.33% (n = 330,000); inhibition, % (concentration not given with the values); OD600, 16 h; in the data active means inhibition above about 85%;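 further: plate controls were untreated cells for no effect and reference antibiotic for full effect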
CCHFV vOTU inh = CCHFV vOTU protease inhibition | actives 0.55% (n = 370,000) | inhibition, % at 11.5 µM | Pep-AMC fluorescence; in the data active means inhibition above about 30%; further: 0% = vehicle wells with enzyme and 100% = no enzyme wells
PfHsp40 rescue = restores yeast growth despite PfHsp40 toxicity | S. cerevisiae expressing PfHsp40, growth rescue, ATP luminescence | growth rescue, % at 12.5 µM | actives 0.68% (n = 340,000); in the data active means growth rescue above about 28%, passing the limit was not always enough;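 further: yeast W303a lacking pdr1 and pdr3 grown in galactose medium; growth measured after three days at 30 °C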
Sa ugtP lethal = growth inhibition of S. aureus ugtP deletion strain; S. aureus RN4220 ugtP deletion, OD600 growth, 16 h; growth inhibition, % (test concentration not listed); actives 0.54% (n = 330,000); AID 1259309; in the data active means growth inhibition above about 68%;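 further: plate controls were untreated wells for no effect and antibiotic for full effect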
PrP UTR inh = inhibition of PrP 5' UTR reporter expression | cell-based PrP 5' UTR mRNA reporter, plate reader | actives 0.35% (n = 340,000) | inhibition, % (no concentration beside the values); in the data active means inhibition above about 52%; further: 0 = median of the neutral control wells
PrPC TRFRET cf = confirmation of inhibitors of cell surface human prion protein; shares compounds with PrPC TRFRET; cell surface PrPC level, TR-FRET; inhibition, % at 13.8 µM; actives 65% (n = 1,500); AID 743200; in the data active means inhibition above about 25%
LD9 tox = LD9 cell cytotoxicity, PrPc inhibitor counter-screen. shares compounds with PrPC TRFRET. LD9 cells cytotoxicity, luminescence viability. inhibition, % at 13.8 µM. actives 29% (n = 1,500); in the data active means inhibition above about 9.5%
* hit, by the source's call; x = no result shown.

SMILES	PrPC TRFRET	RN4220 kill	CCHFV vOTU inh	PfHsp40 rescue	Sa ugtP lethal	PrP UTR inh	PrPC TRFRET cf	LD9 tox
Cn1c2ccccc2c2cc(/C=N/NC(=O)c3ccccc3F)ccc21	47.3*	x	-2.0	-2.3	x	-21.3	14.5	0.2
Cc1ccc(NC(=O)c2cc(S(=O)(=O)N(C)C)ccc2N2CCCC2)cc1S(=O)(=O)N(C)C	44.0*	3.9	-4.9	-0.3	-2.0	2.3	37.0*	-5.2
Fc1ccccc1COc1ccc(Br)cc1CNCc1ccncc1	24.8*	4.8	4.9	241.6*	-6.8	-8.7	22.6	16.9*
COc1ccc(OC)c(-c2csc(NC(=O)Cn3[nH]c(=O)c4ccccc4c3=O)n2)c1	26.8*	-31.5	-5.0	0.1	3.6	1.5	25.4*	38.0*
O=S(=O)(NC1c2cccc3cccc(c23)C1N1CCN(CCO)CC1)c1ccccc1 (stereo not drawn)	33.8*	15.6	-1.4	-0.2	0.4	-4.1	16.0	3.7
O=C1NC(Cc2ccccc2)C(=O)N2C1C[C@]1(Br)c3ccccc3N(S(=O)(=O)c3ccc(F)cc3)C21 (stereo partly drawn)	x	13.9	x	x	-6.3	x	x	x
CCOc1cc(C=NN=C(N)c2nonc2N)cc(Br)c1OCc1ccc(Cl)cc1	x	-6.6	x	x	-10.2	x	x	x
O=C(NN=Cc1cccnc1)c1ccccc1OCc1ccc(Cl)cc1	x	10.5	x	x	1.4	x	x	x
CCCCC(=O)NN=Cc1ccc(Sc2cccc3cccnc23)o1	x	4.7	x	x	-14.9	x	x	x
C[C@@H]1COC(=O)[C@H](Cc2ccc(F)cc2)C/C=C\C[C@@H](CC(=O)NCCO)C(=O)N1	44.4*	x	6.1	-0.7	x	-21.4	6.8	-3.1
COc1ccc(-c2cnnn2-c2ccc(NC(=O)c3ccc(S(=O)(=O)N4CCCCC4)cc3)cc2)cc1OC	31.8*	8.4	3.5	0.0	-8.8	4.0	19.0	-12.5
CC(=O)N1CCC(C(=O)NC2CCCc3c2cnn3-c2cc(F)cc(F)c2)CC1 (stereo not drawn)	84.8*	4.3	-5.1	-0.3	-1.5	14.4	0.0	-6.2
CCCOc1ccc(/C(O)=C2\C(=O)C(=O)N(c3ccccn3)C2c2ccccc2F)cc1C (stereo not drawn)	44.5*	10.1	-3.4	-1.0	18.6	6.9	89.4*	-3.2
COC(=O)Cc1c(C)c2ccc(OCC(=O)N3CCC(C)CC3)c(C)c2oc1=O	28.1*	1.6	-36.4	-0.5	3.4	-24.0	40.5*	3.9
CC(C)C(=O)Nc1cccc(NC(=S)NC(=O)c2ccc3c(c2)OCO3)c1	3.9	3.2	-3.9	1.2	-1.6	-40.7	x	x
CCCC(C#Cc1cc(OC)cc(OC)c1)=C1c2ccccc2C(=O)N1c1ccccc1	x	-0.3	x	x	2.3	x	x	x
CC(OC(=O)N(C)Cc1ccccc1)C1O[C@]2(C)CCCCC1O2 (stereo partly drawn)	x	9.8	x	x	8.5	x	x	x
CC(=O)c1sc(C(C)(C)C)cc1NC(=O)c1ccccc1C(=O)O	36.4*	-2.0	-5.0	1.8	1.6	2.8	80.6*	-0.5
COc1ccc(C2CC(=O)C=C(c3ccc(CNC(=O)OC(C)(C)C)cc3)C2)cc1 (stereo not drawn)	x	-1.8	x	x	-10.5	x	x	x
CSc1nc2c([nH]1)c(=S)n(C)c(=O)n2C	34.0*	-1.2	11.3	2.4	0.0	-6.6	0.3	-0.6
COc1ccc(CC(=O)NCc2ccc3c(c2)cc(C)n3C)cc1	-1.1	-2.0	4.8	0.6	0.0	-7.5	x	x
COc1ccc(S(=O)(=O)N2CCCCC2)cc1NC(=O)CSc1ncnc2ccccc12	10.3	3.8	-12.3	1.1	-15.7	-4.7	x	x
Cc1cc(=O)n2[nH]c(=O)c(N=Nc3ccccc3)c2[nH]1	-42.8	-15.8	16.1	0.0	-0.4	-26.6	x	x
CCOC(=O)C1C2COc3cc(OC)ccc3C2N2C(=O)c3cc(F)c(F)cc3NC(=O)[C@@]12C (stereo partly drawn)	x	5.6	x	x	2.8	x	x	x
COc1ccc(/C=C\C(=O)NCc2ccc3c(c2)cc(C)n3C)cc1OC	81.4*	-2.6	4.8	0.0	-3.1	-13.6	58.6*	-8.9
SMILES	PrPC TRFRET	RN4220 kill	CCHFV vOTU inh	PfHsp40 rescue	Sa ugtP lethal	PrP UTR inh	PrPC TRFRET cf	LD9 tox
CCOC(=O)C1(CCOC)CCCCC1=O (stereo not drawn)	-6.6	x	1.9	x	x	x	x	x
CCCOc1ccccc1OCC(=O)N1CCN(S(=O)(=O)c2ccc(Cl)cc2)CC1	-7.0	3.9	1.9	4.2	4.3	-16.9	x	x
NS(=O)(=O)c1ccc(CCNC(=O)CSc2ncnc3ccccc23)cc1	26.7*	-0.2	-0.7	0.9	4.0	-18.3	45.2*	1.6
N#C/C(=C(/O)C(Cl)c1ccccc1)c1nc2ccccc2s1 (stereo not drawn)	43.2*	-1.8	24.8	1.0	-7.9	-40.3	37.7*	-1.8
Cc1nc2ccc(Br)cc2c2c1CC(CO)O2 (stereo not drawn)	29.1*	6.4	-3.5	-0.3	-3.1	-7.1	34.6*	-5.5
O=[N+]([O-])c1cc(C(F)(F)F)ccc1NCCCCNS(=O)(=O)c1ccc(Cl)cc1	7.1	-10.3	11.5	2.3	-25.9	4.4	x	x
CC(O)CC(=O)OC[C@]12CC[C@H]3[C@@](C)(CC[C@H]4C(C)(C)CCC[C@]34C)[C@@H]1CC(C1=CC(=O)OC1O)O2 (stereo partly drawn)	33.9*	x	14.3	x	x	x	25.9*	64.2*
CCCCNC(=O)NNC(=O)COc1cc(C)cc(C)c1	-6.2	3.2	5.6	-0.3	0.2	-21.9	x	x
CCCC1CCCO[C@@](C(=O)NCCN2CCOCC2)(C(F)(F)F)C1 (stereo partly drawn)	x	2.8	x	x	0.4	x	x	x
CCn1c(Cl)c(C=O)s/c1=N\S(=O)(=O)c1ccccc1	53.1*	x	9.0	-0.5	x	-16.8	102.0*	94.4*
O=C(Nc1ccc(F)cc1)C(Cl)=Cc1ccccc1	x	5.6	x	x	-1.8	x	x	x
COc1ccc(NC(=O)NNC(=O)COc2ccc3cc(Br)ccc3c2)cc1OC	41.5*	6.3	3.9	-0.6	-3.3	-24.3	69.0*	-7.3
O=C(O)COc1ccccc1C=NNC(=O)CSc1nc2ccccc2n1Cc1ccccc1	x	2.2	x	x	15.1	x	x	x
CC(=O)N1CCCc2cc(S(=O)(=O)N3CCCC(C(=O)Nc4cccc(F)c4)C3)ccc21 (stereo not drawn)	36.2*	2.3	7.2	0.2	5.7	-10.7	24.4*	11.5*
O=C(COC(=O)c1ccc([N+](=O)[O-])s1)NCCc1ccccc1	x	8.2	x	2.7	4.0	x	x	x
Cc1ccnc(NC(c2cccnc2)c2ccc3cccnc3c2O)c1 (stereo not drawn)	9.2	7.6	5.8	-0.6	2.7	-12.9	x	x
N#Cc1cccc(CN2CCC(=O)N(C(CO)Cc3ccccc3)CC2)c1 (stereo not drawn)	x	7.0	x	x	1.1	x	x	x
N=c1c2c(-c3ccccc3)c(-c3ccccc3)n(Cc3ccco3)c2ncn1CCCn1ccnc1	26.9*	-5.5	18.7	235.4*	7.6	-19.8	-16.6	19.4*
COc1cc(/C=N/NC(=O)c2ccc(CN(C)S(=O)(=O)c3ccc(C)cc3)cc2)ccc1O	27.8*	x	6.4	-0.3	x	-11.2	12.7	-0.7
